Source: ChEMBL document CHEMBL3988442, “University of Dundee, Small-Polar-MMV Screening Library” (2021)
For some assays here: Measured potencies and affinities stand elsewhere.

How the values were obtained:
Set-up in all cases: scale not given: direction of the effect not stated beside the values
[1] = target: Protein translocase subunit SecA (Escherichia coli (strain K12)) (UniProt P10408); experiment: Assay to Identify E. coli SecA ATPase Inhibitors; type: functional; details: 30 µM
[2] = target: T1, Ubiquitin-activating enzyme e1, putative (Leishmania donovani (strain BPK282A1)) (UniProt E9BSI1); experiment: Leishmania donovani Ubiquitin Activating Enzyme (LdE1); type: functional; details: 30 µM
T1 sequence (whole entry): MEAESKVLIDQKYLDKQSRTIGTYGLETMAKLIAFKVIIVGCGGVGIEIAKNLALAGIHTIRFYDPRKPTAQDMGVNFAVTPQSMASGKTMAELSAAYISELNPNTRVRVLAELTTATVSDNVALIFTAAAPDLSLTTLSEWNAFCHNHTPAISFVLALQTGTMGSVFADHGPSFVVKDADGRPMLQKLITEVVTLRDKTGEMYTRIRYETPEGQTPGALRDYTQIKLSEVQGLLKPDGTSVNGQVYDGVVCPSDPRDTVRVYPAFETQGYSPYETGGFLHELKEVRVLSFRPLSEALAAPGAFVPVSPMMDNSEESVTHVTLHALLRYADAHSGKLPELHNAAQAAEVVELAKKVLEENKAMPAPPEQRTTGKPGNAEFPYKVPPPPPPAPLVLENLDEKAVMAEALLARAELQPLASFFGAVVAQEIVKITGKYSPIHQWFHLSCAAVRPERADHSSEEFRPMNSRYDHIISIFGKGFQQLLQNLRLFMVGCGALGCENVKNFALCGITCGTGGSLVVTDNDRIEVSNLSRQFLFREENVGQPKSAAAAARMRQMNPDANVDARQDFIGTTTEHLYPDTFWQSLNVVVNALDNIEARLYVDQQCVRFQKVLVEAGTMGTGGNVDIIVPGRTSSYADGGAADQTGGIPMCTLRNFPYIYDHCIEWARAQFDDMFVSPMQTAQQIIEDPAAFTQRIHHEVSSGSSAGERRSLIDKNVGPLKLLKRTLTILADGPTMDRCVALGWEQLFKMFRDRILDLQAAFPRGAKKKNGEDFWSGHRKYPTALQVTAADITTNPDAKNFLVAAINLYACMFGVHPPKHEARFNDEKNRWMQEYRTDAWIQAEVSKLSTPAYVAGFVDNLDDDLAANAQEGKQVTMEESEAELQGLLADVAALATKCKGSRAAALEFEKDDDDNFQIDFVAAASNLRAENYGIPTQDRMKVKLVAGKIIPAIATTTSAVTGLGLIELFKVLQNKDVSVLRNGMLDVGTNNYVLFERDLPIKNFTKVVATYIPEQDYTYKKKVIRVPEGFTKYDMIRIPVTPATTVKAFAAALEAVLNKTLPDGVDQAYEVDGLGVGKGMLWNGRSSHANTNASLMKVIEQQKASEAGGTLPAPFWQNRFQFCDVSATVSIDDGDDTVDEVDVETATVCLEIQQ

[3] = target: AMP-activated protein kinase, AMPK (Homo sapiens) (UniProt P54646+O43741+P54619+Q9UGJ0+Q9Y478+Q13131+Q9UGI9); experiment: AMP-dependent Kinase enzyme assay. An in vitro enzyme assay that detects ADP turnover that is directly proportional to AMPK activity. This uses naive AMPK that is activated during the assay with MK-8722; type: functional; details: 30 µM
[4] = target: Sialic acid-binding Ig-like lectin 9 (Homo sapiens) (UniProt Q9Y336); experiment: Hs-Siglec9 ALPHAscreen SOP 20170721; details: 10 µM
[5] = test system: Trypanosoma cruzi; experiment: Trypanosoma cruzi phosphomannomutase and mannose-1-phosphate guanylyltransferase assay; type: functional; details: 10 µM
[6] = target: T2, Arginase-2, mitochondrial (Homo sapiens) (UniProt P78540); experiment: in vitro enzyme assay to detect the production of urea directly proportional to the activity of Arginase II; type: functional; details: 33.3 µM; note: in the data most compounds retested in dose-response had high values
T2 sequence (whole entry): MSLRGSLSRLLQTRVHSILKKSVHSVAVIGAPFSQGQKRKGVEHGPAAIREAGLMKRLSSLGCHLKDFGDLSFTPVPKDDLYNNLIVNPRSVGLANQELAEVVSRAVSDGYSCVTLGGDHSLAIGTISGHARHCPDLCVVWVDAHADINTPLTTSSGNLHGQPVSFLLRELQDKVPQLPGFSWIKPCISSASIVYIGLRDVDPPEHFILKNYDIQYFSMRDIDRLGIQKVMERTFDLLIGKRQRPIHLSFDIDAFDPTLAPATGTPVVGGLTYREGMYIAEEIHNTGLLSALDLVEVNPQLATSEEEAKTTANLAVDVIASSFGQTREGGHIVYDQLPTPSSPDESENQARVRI

[7] = target: T3, Proteasome subunit beta (Trypanosoma cruzi) (UniProt O96673); experiment: Trypanosoma cruzi proteasome chymotrypsin-like activity (TcProtChymo) assay.; note: in the data most compounds retested in dose-response had high values; type: functional; details: 9.37 µM
T3 sequence (whole entry): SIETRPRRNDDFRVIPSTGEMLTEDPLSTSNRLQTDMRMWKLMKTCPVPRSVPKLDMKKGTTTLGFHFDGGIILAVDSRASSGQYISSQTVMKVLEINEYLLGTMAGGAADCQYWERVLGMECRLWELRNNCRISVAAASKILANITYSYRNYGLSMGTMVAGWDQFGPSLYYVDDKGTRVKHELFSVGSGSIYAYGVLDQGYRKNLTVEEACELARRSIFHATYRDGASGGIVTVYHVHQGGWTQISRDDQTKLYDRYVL

[8] = organism: Homo sapiens; experiment: To identify inhibition of the IFN signalling (Jak-Stat) pathway via expression of an eGFP reporter gene under the control of an IFN-stimulated response element (ISRE) containing MxA promoter.; type: functional; details: 30 µM
[9] = target: T4, Tyrosyl-tRNA synthetase, putative (Trypanosoma cruzi (strain CL Brener)) (UniProt Q4DSP6); experiment: Trypanosoma cruzi tyrosyl tRNA synthetase (TcYRS) _High Tyrosine SOP; type: functional; details: 30 µM; note: in the data most compounds retested in dose-response had high values
T4 sequence (whole entry): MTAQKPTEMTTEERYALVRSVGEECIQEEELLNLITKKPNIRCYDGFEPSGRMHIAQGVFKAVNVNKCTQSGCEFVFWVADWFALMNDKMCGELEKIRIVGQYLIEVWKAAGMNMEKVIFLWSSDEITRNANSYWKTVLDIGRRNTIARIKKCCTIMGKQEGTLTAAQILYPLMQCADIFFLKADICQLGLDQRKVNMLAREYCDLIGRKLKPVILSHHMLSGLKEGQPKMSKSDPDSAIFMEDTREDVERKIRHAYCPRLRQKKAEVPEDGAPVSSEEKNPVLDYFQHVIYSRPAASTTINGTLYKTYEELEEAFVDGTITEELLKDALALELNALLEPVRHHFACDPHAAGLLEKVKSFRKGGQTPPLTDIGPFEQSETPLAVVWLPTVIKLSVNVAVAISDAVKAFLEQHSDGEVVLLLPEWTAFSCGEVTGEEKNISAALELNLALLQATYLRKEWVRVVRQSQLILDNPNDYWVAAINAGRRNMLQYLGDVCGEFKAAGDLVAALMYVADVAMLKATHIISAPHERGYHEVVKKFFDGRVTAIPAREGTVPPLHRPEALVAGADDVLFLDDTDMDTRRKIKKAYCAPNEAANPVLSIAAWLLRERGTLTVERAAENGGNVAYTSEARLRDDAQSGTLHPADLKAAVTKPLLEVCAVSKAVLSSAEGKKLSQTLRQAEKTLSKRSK

[10] = target: T4, Tyrosyl-tRNA synthetase, putative (Trypanosoma cruzi (strain CL Brener)); experiment: Trypanosoma cruzi tyrosyl tRNA synthetase (TcYRS) SOP; type: functional; details: 30 µM
[11] = target: Chromo domain-containing protein 1 (Saccharomyces cerevisiae (strain ATCC 204508 / S288c) (Baker's yeast)) (UniProt P32657); experiment: ScCHD-1 Enzyme Inhibition Assay; type: functional; details: 30 µM; note: in the data most compounds retested in dose-response had high values
Sequence of Chromo domain-containing protein 1 (Saccharomyces cerevisiae (strain ATCC 204508 / S288c) (Baker's yeast)) (P32657 whole entry, the tested form may be a part): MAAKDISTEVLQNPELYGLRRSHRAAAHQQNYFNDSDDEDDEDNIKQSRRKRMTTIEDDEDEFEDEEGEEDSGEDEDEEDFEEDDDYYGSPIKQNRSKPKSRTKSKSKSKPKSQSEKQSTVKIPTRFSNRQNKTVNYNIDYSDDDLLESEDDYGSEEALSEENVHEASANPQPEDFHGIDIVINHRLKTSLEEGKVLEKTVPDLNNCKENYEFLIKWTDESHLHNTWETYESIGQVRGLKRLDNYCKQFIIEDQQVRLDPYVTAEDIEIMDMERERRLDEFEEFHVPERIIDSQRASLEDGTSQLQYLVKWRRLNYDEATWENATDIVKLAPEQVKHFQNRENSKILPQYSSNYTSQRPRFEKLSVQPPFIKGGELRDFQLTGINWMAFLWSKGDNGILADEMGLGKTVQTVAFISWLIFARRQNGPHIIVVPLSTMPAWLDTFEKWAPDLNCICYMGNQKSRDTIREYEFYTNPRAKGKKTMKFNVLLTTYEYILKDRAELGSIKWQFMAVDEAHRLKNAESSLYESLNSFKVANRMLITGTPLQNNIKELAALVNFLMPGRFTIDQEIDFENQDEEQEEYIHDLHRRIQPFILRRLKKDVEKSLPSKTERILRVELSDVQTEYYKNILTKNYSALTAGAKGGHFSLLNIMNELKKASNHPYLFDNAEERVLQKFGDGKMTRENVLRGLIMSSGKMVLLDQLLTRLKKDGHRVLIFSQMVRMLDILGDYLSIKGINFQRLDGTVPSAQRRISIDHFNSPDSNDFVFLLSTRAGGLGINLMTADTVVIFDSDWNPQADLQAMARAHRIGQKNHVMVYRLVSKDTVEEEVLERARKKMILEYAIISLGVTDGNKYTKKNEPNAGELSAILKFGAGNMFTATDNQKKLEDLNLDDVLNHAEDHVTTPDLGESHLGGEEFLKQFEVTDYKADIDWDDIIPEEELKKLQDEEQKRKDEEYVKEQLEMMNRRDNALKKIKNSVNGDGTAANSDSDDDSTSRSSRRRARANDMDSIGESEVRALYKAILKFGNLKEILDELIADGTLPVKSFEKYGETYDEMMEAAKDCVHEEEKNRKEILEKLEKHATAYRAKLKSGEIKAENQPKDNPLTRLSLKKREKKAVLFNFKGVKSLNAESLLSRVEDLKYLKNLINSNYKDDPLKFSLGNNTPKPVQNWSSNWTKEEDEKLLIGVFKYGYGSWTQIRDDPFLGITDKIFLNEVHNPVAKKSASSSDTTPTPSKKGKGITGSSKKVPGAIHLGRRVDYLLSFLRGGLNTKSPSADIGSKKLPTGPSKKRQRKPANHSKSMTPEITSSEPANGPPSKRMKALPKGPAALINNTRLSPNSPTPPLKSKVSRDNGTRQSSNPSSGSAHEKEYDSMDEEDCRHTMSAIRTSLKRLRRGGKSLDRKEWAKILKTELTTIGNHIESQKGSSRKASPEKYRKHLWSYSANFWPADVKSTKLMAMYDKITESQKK

Sequence of Sialic acid-binding Ig-like lectin 9 (Homo sapiens) (Q9Y336 whole entry): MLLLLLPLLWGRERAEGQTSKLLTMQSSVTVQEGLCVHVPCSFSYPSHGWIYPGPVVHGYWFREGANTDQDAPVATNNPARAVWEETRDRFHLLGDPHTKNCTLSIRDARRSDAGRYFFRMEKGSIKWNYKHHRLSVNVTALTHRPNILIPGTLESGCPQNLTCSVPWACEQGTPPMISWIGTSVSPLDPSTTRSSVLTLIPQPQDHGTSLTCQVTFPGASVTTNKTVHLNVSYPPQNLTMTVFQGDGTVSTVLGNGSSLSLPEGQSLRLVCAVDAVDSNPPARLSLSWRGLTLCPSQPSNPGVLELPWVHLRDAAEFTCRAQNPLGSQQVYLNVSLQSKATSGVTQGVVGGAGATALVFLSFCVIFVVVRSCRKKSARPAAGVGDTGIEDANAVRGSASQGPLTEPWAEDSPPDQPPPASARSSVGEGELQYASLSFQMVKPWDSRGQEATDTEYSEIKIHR
Sequence of Protein translocase subunit SecA (Escherichia coli (strain K12)) (P10408 whole entry): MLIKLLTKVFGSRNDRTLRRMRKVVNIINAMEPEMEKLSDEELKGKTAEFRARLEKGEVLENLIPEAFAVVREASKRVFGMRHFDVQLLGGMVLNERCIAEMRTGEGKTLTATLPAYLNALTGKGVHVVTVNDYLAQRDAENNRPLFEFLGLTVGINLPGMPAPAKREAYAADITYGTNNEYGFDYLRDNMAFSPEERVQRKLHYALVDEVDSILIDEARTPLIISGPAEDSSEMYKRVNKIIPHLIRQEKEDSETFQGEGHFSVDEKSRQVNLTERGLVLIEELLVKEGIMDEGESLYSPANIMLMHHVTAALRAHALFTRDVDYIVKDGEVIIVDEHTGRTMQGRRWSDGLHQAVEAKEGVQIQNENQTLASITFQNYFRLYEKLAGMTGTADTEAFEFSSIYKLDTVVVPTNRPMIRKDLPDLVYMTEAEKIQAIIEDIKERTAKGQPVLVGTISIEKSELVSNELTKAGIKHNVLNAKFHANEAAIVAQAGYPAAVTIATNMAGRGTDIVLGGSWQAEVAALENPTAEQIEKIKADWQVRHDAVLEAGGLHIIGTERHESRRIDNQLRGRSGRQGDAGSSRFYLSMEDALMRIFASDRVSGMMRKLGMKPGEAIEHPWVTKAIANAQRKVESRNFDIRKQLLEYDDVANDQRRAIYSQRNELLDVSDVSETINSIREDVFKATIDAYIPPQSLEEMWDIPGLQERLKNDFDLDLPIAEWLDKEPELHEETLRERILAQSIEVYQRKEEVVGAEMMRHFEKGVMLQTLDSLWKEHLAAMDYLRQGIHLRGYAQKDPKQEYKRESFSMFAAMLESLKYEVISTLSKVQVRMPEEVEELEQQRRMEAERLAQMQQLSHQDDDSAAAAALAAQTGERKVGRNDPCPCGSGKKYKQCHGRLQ

How did the Percent Effect [1] turn out when COc1ccc(-n2ccc(C(=O)NCCN3CCCCC3C)n2)cc1 (stereo not given) was run?
Its Percent Effect is -5.51%.

What about the Percent Effect [2] of the same compound?
The Percent Effect was -8.11%.

And the Percent Effect [3]?
Its Percent Effect is -13.2%.

And the Percent Effect [4]?
Its Percent Effect is 18.1%.

What about the Percent Effect [5] of the same compound?
The Percent Effect was 4.62%.

And the Percent Effect [6]?
The Percent Effect was -6.01%.

And the Percent Effect [7]?
The Percent Effect was 1.62%.

What about the Percent Effect [8] of the same compound?
The Percent Effect was -11.9%.

And the Percent Effect [9]?
The Percent Effect was 1.48%.

What about the Percent Effect [10] of the same compound?
The Percent Effect was 16.1%.

And the Percent Effect [11]?
The Percent Effect was -12.9%.

Which results are given for CCC(CNC(=O)Nc1cnn(CC)c1)N1CCCC1 (stereo not given)?
Percent Effect [1]: 0.765%; Percent Effect [2]: 17.7%; Percent Effect [3]: -9.29%; Percent Effect [4]: -3.26%; Percent Effect [5]: -6.33%; Percent Effect [6]: 3.04%; Percent Effect [7]: 8.27%; Percent Effect [8]: 8.67%; Percent Effect [9]: 3.45%; Percent Effect [10]: 16.5%; Percent Effect [11]: -5.82%

For COc1ncccc1NC(=O)C1CCS(=O)(=O)C1 (stereo not given), which Percent Effect [1] is on record?
The Percent Effect was -5.85%.

What about the Percent Effect [2] of the same compound?
The Percent Effect was 20.8%.

What about the Percent Effect [3] of the same compound?
Its Percent Effect is -1.47%.

What about the Percent Effect [4] of the same compound?
Its Percent Effect is -3.58%.

And the Percent Effect [5]?
Its Percent Effect is -5.99%.

What about the Percent Effect [6] of the same compound?
The Percent Effect was -1.07%.

What about the Percent Effect [7] of the same compound?
The Percent Effect was 3.21%.

What about the Percent Effect [8] of the same compound?
Its Percent Effect is 19.2%.

What about the Percent Effect [9] of the same compound?
The Percent Effect was 3.88%.

And the Percent Effect [10]?
Its Percent Effect is 12.2%.

And the Percent Effect [11]?
The Percent Effect was -9.93%.

With O=C(CCc1cscn1)N1CCCC(c2ccn[nH]2)C1 (stereo not given) as the compound, how does the Percent Effect [1] read?
Its Percent Effect is -3.73%.

What about the Percent Effect [2] of the same compound?
The Percent Effect was -5.2%.

What about the Percent Effect [3] of the same compound?
The Percent Effect was 4.11%.

And the Percent Effect [4]?
Its Percent Effect is 6.88%.

And the Percent Effect [5]?
The Percent Effect was -2.62%.

And the Percent Effect [6]?
The Percent Effect was 1.07%.

And the Percent Effect [7]?
The Percent Effect was 5.91%.

And the Percent Effect [8]?
The Percent Effect was 15.7%.

And the Percent Effect [9]?
The Percent Effect was 2.91%.

And the Percent Effect [10]?
Its Percent Effect is 0%.

What about the Percent Effect [11] of the same compound?
Its Percent Effect is -3.79%.

Which results are given for Cc1ccc(C)c(NC(=O)Nc2c[nH]c(=O)[nH]c2=O)c1?
Percent Effect [1]: 3.77%; Percent Effect [2]: 13%; Percent Effect [3]: -1.87%; Percent Effect [4]: -3.33%; Percent Effect [5]: -4.44%; Percent Effect [6]: 11%; Percent Effect [7]: 4.7%; Percent Effect [8]: 7.57%; Percent Effect [9]: 2.12%; Percent Effect [10]: 3.85%; Percent Effect [11]: -8.57%

Cc1cc(C)cc(N(C)S(=O)(=O)c2cc(C(=O)O)cs2)c1 was tested. Which Percent Effect [1] did it give?
The Percent Effect was -3.42%.

And the Percent Effect [2]?
Its Percent Effect is 5.41%.

What about the Percent Effect [3] of the same compound?
The Percent Effect was -10.8%.

What about the Percent Effect [4] of the same compound?
The Percent Effect was 15.8%.

And the Percent Effect [5]?
Its Percent Effect is 5.57%.

And the Percent Effect [6]?
The Percent Effect was -5.21%.

What about the Percent Effect [7] of the same compound?
Its Percent Effect is 0%.

And the Percent Effect [8]?
Its Percent Effect is 12.5%.

What about the Percent Effect [9] of the same compound?
The Percent Effect was -1.48%.

What about the Percent Effect [10] of the same compound?
Its Percent Effect is 3.7%.

What about the Percent Effect [11] of the same compound?
Its Percent Effect is -4.94%.

Which Percent Effect [1] does the source give for COCCC(=O)N1CCc2cc(Cl)cc(Cl)c2C1 here?
Its Percent Effect is -3.86%.

What about the Percent Effect [2] of the same compound?
Its Percent Effect is -44.2%.

And the Percent Effect [3]?
Its Percent Effect is 0.226%.

And the Percent Effect [4]?
The Percent Effect was 19.2%.

And the Percent Effect [5]?
The Percent Effect was 1.87%.

And the Percent Effect [6]?
The Percent Effect was 0%.

What about the Percent Effect [7] of the same compound?
The Percent Effect was 14%.

What about the Percent Effect [8] of the same compound?
The Percent Effect was -16.1%.

What about the Percent Effect [9] of the same compound?
The Percent Effect was -3.23%.

What about the Percent Effect [10] of the same compound?
Its Percent Effect is -1.24%.

And the Percent Effect [11]?
The Percent Effect was 126%.

Which results are given for CCCS(=O)(=O)N1CCC(NC(=O)c2ccc(Cl)s2)CC1?
Percent Effect [1]: -0.0871%; Percent Effect [2]: 2.67%; Percent Effect [3]: -1.87%; Percent Effect [4]: 5.67%; Percent Effect [5]: 5.16%; Percent Effect [6]: 9.9%; Percent Effect [7]: 3.14%; Percent Effect [8]: -1.58%; Percent Effect [9]: 8.2%; Percent Effect [10]: 16.1%; Percent Effect [11]: -3.77%

What does the source list for COCCN1CCC(NC(=O)C2(c3cc(C)cc(C)c3)CC2)CC1?
Percent Effect [1]: -5.08%; Percent Effect [2]: 0%; Percent Effect [3]: -4.53%; Percent Effect [4]: -1.6%; Percent Effect [5]: -1.59%; Percent Effect [6]: 0.719%; Percent Effect [7]: -1.95%; Percent Effect [8]: -10.6%; Percent Effect [9]: 1.48%; Percent Effect [10]: -1.24%; Percent Effect [11]: 6.15%

Which results are given for O=C(NCCCNC(=O)c1cccc(O)c1)NCc1ccccc1F?
Percent Effect [1]: -2.42%; Percent Effect [2]: 15.8%; Percent Effect [3]: 0.229%; Percent Effect [4]: 0.609%; Percent Effect [5]: 2.63%; Percent Effect [6]: -5.92%; Percent Effect [7]: 14.9%; Percent Effect [8]: 1.72%; Percent Effect [9]: 3.19%; Percent Effect [10]: 15.6%; Percent Effect [11]: -3.65%
